# Most compounds without a hit are left out; they make up all but 3.8% or so of the library.
# CR mimetic SO – reduction of superoxide in aged yeast, primary screen, HTS. AID 2690, 2010. 330,000 tested, 0.18% active. superoxide response (% of plate mean), % at 10 µM. S. cerevisiae aged cells, superoxide DHE fluorescence; hits give low values;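 active = superoxide response under a set limit, about three screen SD below normal, cut at about 65% in these data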;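 note: yeast aged for seven days with compound at 30 °C before DHE staining; 100% = average MFI of all compound-treated wells on the plate with controls excluded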
# aDG glyco act – activators of alpha-DG glycosylation, primary screen, uHTS, Pro5-aDG cells, AlphaScreen | alpha-DG glycosylation AlphaScreen (IIH6); 0% Pro5, 100% B10-LARGE cell signal | activation, % at 10 µM | 360,000 tested, 0.22% active | AID 624168, 2012;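 active = activation of at least 8% versus controls, or a plate z-score of at least 8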;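 note: Pro5 are CHO cells carrying HIG-tagged alpha-DG that lacks glycosylation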
# MPTP block – mitochondrial permeability transition pore inhibitors, primary screen, biochemical, isolated mouse mitochondria, absorbance; Ca2+ swelling absorbance, 30 min; inhibition, % at 10 µM; 360,000 tested, 1.4% active; AID 602449, 2012;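 active = inhibition of 50% or more, scaled per plate between neutral and stimulator controls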;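 note: 0% = DMSO wells given calcium and 100% = 1 mM EGTA wells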
# Cardio protect – cardioprotection against H2O2-induced cell death, primary screen, uHTS, H9c2 cells, ATPLite luminescence. 360,000 tested, 0.63% active. H9c2 cardiomyocytes, H2O2 injury protection, 2 h. protection from H2O2 cell death, % at 20 µM;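 active = compounds giving at least 50% protection of heart cells from peroxide-induced death in the single-dose screen, raw or plate-pattern-corrected value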;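 note: 0% = DMSO wells with peroxide and 100% = DMSO wells without peroxide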
# FAS TE block – FAS thioesterase domain inhibitors, primary screen, biochemical, fluorescence intensity, uHTS; Fatty acid synthase (Homo sapiens), P49327; recombinant FAS-TE, OMFH fluorogenic substrate, fluorescence endpoint; inhibition, % at 15 µM; 360,000 tested, 0.67% active; AID 602261, 2012;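 active = compounds whose normalised, plate-corrected inhibition of enzyme fluorescence in the single-dose primary screen is 50% or more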;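 note: 0% = DMSO with enzyme and 100% = substrate without enzyme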
# Mot1-301 SUMO – yeast Mot1-301 growth rescue at high temperature, primary screen, SUMOylation pathway inhibitor project, S. cerevisiae, ATP luminescence, 38.5C; S. cerevisiae Mot1-301 growth rescue; percent above DMSO median, 100 means doubled; growth rescue, % at 18.8 µM; 320,000 tested, 1% active;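 active = every valid replicate shows activation above 250% relative to neutral control wells; inactive = the rest, any valid replicate at or below 250%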;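 note: OY570 slx delta 5 strain wells were the positive control but not used for scaling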
# FAS-TE conf – FAS thioesterase domain inhibitors, confirmation, biochemical, fluorescence intensity, single concentration. AID 624325, 2012. 2,300 tested, 45% active. recombinant FAS-TE, OMFH fluorogenic substrate. shares compounds with FAS TE block. inhibition, % at 15 µM;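 active = compounds inhibiting the enzyme by at least 50% at 15 µM in any one of the replicates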;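 note: 0% = enzyme with DMSO only and 100% = wells lacking enzyme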
# Active calls of the source: *; · = no result shown.
SMILES,CR mimetic SO,aDG glyco act,MPTP block,Cardio protect,FAS TE block,Mot1-301 SUMO,FAS-TE conf
CCN(Cc1ccccc1)c1ccc(N=Nc2nn(C)c(C)c2[N+](=O)[O-])cc1,99.9,-0.5,9.7,-6.7,52.4*,-5.1,36.3*
CN(C)C(=O)Nc1ccc(Cl)c(Cl)c1,·,0.0,-1.1,-7.9,-4.0,·,·
O=C(NN=Cc1ccccc1O)c1cccc([N+](=O)[O-])c1,·,2.2,-0.4,31.3,61.2*,·,3.7
O=C(O)/C=C/C(=O)Nc1ccc(OC(F)(F)F)cc1,96.0,0.0,0.1,2.7,-6.6,48.1,·
O=[N+]([O-])c1ccc(/C=N/Nc2nc(N3CCCCC3)nc(N3CCCCC3)n2)cc1,108.2,0.0,2.8,0.9,53.9*,47.7,5.9
O=C(ONC1=NCCCCC1)c1cccc([N+](=O)[O-])c1,101.6,0.2,0.1,-15.4,-5.8,18.3,·
Cc1ccc(S(=O)(=O)Nc2ccc3c(c2)CC(=O)N([C@H](C)CO)C[C@@H](C)[C@H](CN(C)Cc2ccc(-c4ccccc4)cc2)O3)cc1,117.7,0.7,-0.8,-7.7,73.2*,-10.7,23.2
CC(=O)c1c(C)oc2ccc(N(C(=O)C3CCCCC3)S(=O)(=O)c3cc([N+](=O)[O-])ccc3C)cc12,100.5,1.0,0.7,-0.1,80.0*,6.3,9.7
Cn1c(/C=N/Nc2nc3ccccc3[nH]2)nc2ccccc21,87.6,-0.3,0.6,-7.3,-0.8,-10.5,·
CN(c1ccccc1)S(=O)(=O)c1cccc(NC(=O)c2cc(=O)c3ccccc3o2)c1,99.5,-0.2,3.5,41.9,26.1,-2.5,·
CC1(C)CCC/C(=C\c2ccccc2)C1=O,102.5,0.2,-1.5,-1.8,-0.1,19.3,·
Cc1cc(Br)c(NC(=O)CN2C(=O)NC3(CCOc4ccccc43)C2=O)c(Br)c1 (stereo not given),·,0.0,-0.8,1.9,2.6,·,·
O=C(Nc1c[nH]c2c(Cl)cccc2c1=O)N1CCN(c2ccccn2)CC1,102.5,-0.1,-1.7,10.2,-1.2,-16.3,·
CC1=CC(=C(C#N)C#N)c2ccccc2N1C,83.1,-0.2,-1.8,1.6,61.1*,-7.1,24.7
Cc1onc(-c2c(Cl)cccc2Cl)c1NC(=O)NNc1ccccc1,101.7,0.1,-0.5,-2.7,-2.2,-4.7,·
Cn1ccc2c(/C=C/c3ccc(F)cc3)cc3c(c21)C1CCC3C1 (stereo not given),·,2.1,1.4,5.3,5.3,·,·
O=[N+]([O-])c1ccc(C23CC4CC(CC(O)(C4)C2)C3)cc1,79.2,·,·,·,·,8.6,·
CCOC(=O)C1CCN(C(=O)c2cc3cc4ccc(C)cc4nc3o2)CC1,83.6,-0.1,0.6,14.7,55.2*,-9.5,62.5*
O=C(O)c1ccccc1C(=O)N1CCN(c2cccc(Cl)c2)CC1,95.8,-0.3,0.8,14.7,-8.6,7.4,·
CC(C)CN(C(=O)CN1CCc2ccccc21)c1c(N)n(CC(C)C)c(=O)[nH]c1=O,95.8,-0.4,-1.6,-5.3,-5.3,·,·
COc1ccc2cc3cc(C(=O)N4CCCCC4C)oc3nc2c1 (stereo not given),108.3,0.3,1.2,-2.3,75.4*,-11.4,62.4*
CCCOc1ccc(NC(=O)CC2C(=O)N(CC)C(=S)N2Cc2cccs2)cc1 (stereo not given),106.7,0.2,-0.7,-4.2,59.2*,29.5,65.2*
COc1ccc(CN2CCN(C(=O)c3ccc(CNS(=O)(=O)c4ccc(C)cc4)cc3)CC2)c(OC)c1OC,84.8,0.7,0.4,-3.1,2.2,5.0,·
Cc1ccc(S(=O)(=O)c2c(C)cc(C)[nH]c2=O)cc1,88.0,-0.2,-0.3,6.6,-0.2,295.4,·
Cn1cc(C(=O)NCC2COc3ccccc3O2)c(=O)c2cc(S(=O)(=O)N3CCCCC3)ccc21 (stereo not given),101.8,-0.2,1.7,13.5,53.3*,199.2,10.0
SMILES,CR mimetic SO,aDG glyco act,MPTP block,Cardio protect,FAS TE block,Mot1-301 SUMO,FAS-TE conf
C[C@@]12C(=O)Nc3ccc(Br)cc3C(=O)N1[C@H]1c3cc(Cl)ccc3OC[C@@H]1[C@@H]2c1ccccc1,92.9,-0.1,-0.4,5.8,93.8*,241.4,13.2
CCN(Cc1nc2ccccc2c(=O)[nH]1)C(=O)c1cccc(S(=O)(=O)N2CCc3ccccc32)c1,95.2,0.1,1.3,-8.6,5.9,-5.7,·
Cc1ccn2c(C(C)O)nnc2c1 (stereo not given),·,-0.1,0.0,0.9,-5.8,·,·
CC(C)(C)c1ccc(C(=O)N2CCC2(C)C(=O)Nc2cccc(C#N)c2)cc1 (stereo not given),·,0.2,2.7,-6.3,64.8*,·,65.7*
CCc1ccc(NS(=O)(=O)c2cc3c(cc2C)n(C)c(=O)c(=O)n3C)cc1,99.3,0.2,-0.1,-33.0,74.1*,-3.3,82.5*
COc1cc(/C=N/NC(=O)c2ccncc2)ccc1OC(=O)c1cccc(Br)c1,102.6,-0.2,-1.1,10.3,6.8,66.2,·
O=C1NC[C@@H](CCCCN2C[C@H](Cc3ccc(O)cc3)N(CC3CCCCC3)C(=O)C2=O)N(CC2CCCCC2)C1=O,·,0.2,-1.3,·,12.6,·,·
Cc1ccc(NC(=O)CSc2nnc(CCC(=O)O)c(=O)[nH]2)cc1,87.6,-0.1,0.3,-8.5,-0.6,·,·
O=[N+]([O-])c1ccc(Nc2nc(N/N=C\c3ccc4c(c3)OCO4)nc(N3CCCCC3)n2)cc1,104.5,-1.0,2.7,41.3,56.3*,73.3,17.6
O=C(N/C(=C\c1ccc(Br)cc1)C(=O)N1CCOCC1)c1ccc([N+](=O)[O-])cc1,116.5,-0.1,-0.9,-6.7,91.1*,75.6,92.8*
Cc1cccc(Nc2nc(OCC#N)nc(N(C)C)n2)c1,97.2,0.1,-0.2,-7.7,5.1,-8.1,·
Cc1cccc2cc(/C=N/Nc3ccc(C(=O)O)cc3)c(Cl)nc12,106.6,0.0,0.2,-5.7,53.9*,19.0,49.7*
O=C1OCCN1C(=O)[C@H]1[C@H](c2ccc([N+](=O)[O-])cc2)C(c2ccc(F)cc2)=NN1c1ccc(Br)cc1,98.6,-0.1,1.7,51.5*,95.1*,·,13.7

# Source: PubChem (several laboratories)
